Measurements published in PubChem BioAssay (NCI).
Compounds without any hit were thinned out: in the full panel of roughly 83,000, 20% have a hit.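 Cell lines were cultured in 96-well plates, exposed to a single compound concentration, and assessed for percent growth 48 hours later.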 Active and inactive are the calls of the source. The calls were made as follows: active = growth percent below 10; inactive = the rest.

Test system: HL-60(TB) leukemia
Test: NCI-60 one-dose screen, 48 h (100 = growth as untreated, 0 = no growth, -100 = all killed)
Details: 10 µM unless noted

**Q.** S=C(SSC(=S)N1CCOCC1)N1CCOCC1 was tested. Which growth did it give?
**A.** Its growth is 98% (inactive).

**Q.** Which growth does the source give for O=C(N=Nc1c(O)[nH]c2ccccc12)Nc1ccc(Br)cc1 here?
**A.** Its growth is 70.2% (inactive).

**Q.** How did the growth turn out when COc1cc(NCc2cn(-c3ccc(C(=O)O)cc3)nc2-c2ccc(C(=O)O)cc2)cc(OC)c1OC was run?
**A.** Its growth is 120% (inactive).

**Q.** Which growth does the source give for COc1ccc(C(=O)COc2cccc(/C=C3\COc4ccc5ccccc5c4C3=O)c2)cc1 here?
**A.** The growth was 72.1% (inactive).

**Q.** How did the growth turn out when CCOC(=O)Nc1nc2ccc(SCC(C)C)cc2s1 was run?
**A.** Its growth is 11.6% (inactive).

**Q.** For Cn1c(=O)c2[nH]c(=S)n(Cc3ccccc3)c2n(C)c1=O, which growth is on record?
**A.** Its growth is 101% (inactive).

**Q.** How did the growth turn out when COc1cc(Cl)cc(-c2nn(C(=O)NS(=O)(=O)c3ccccc3)cc2-c2ccncc2)c1 was run?
**A.** Its growth is 94.3% (inactive).

**Q.** N#C/C(=C\c1ccc(C#N)cc1)C(=O)c1ccccc1 was tested. Which growth did it give?
**A.** Its growth is 92.7% (inactive).

**Q.** Which growth does the source give for O=c1c2cc(F)cc(Cl)c2sc2c(NCCCNCCO)nc3ccccc3c12 here?
**A.** The growth was 77.1% (inactive).

**Q.** COc1ccc(/C(=C\c2cc(OC)c(OC)c(OC)c2)C(=O)N2CCCNCC2)cc1 was tested. Which growth did it give?
**A.** Its growth is 96.4% (inactive).

**Q.** Which growth does the source give for O=C(CSc1nccc(Nc2ccc(S(=O)(=O)Nc3nccs3)cc2)n1)c1ccc(F)cc1 here?
**A.** Its growth is 104% (inactive).

**Q.** How did the growth turn out when Nc1nc2ncc(CNc3ccc(C(=O)NC(CCC(=O)NC(CCC(=O)NC(CCC(=O)NC(CCC(=O)NC(CCC(=O)O)C(=O)O)C(=O)O)C(=O)O)C(=O)O)C(=O)O)cc3)nc2c(=O)[nH]1 (stereo not given) was run?
**A.** Its growth is 93.5% (inactive).

**Q.** How did the growth turn out when COc1ccc(/C(C)=N/NS(=O)(=O)c2ccc(C)cc2)cc1OC was run?
**A.** Its growth is 97.6% (inactive).

**Q.** Which growth does the source give for CN(C)CCCC1(c2ccc(F)cc2)OCc2cc(-c3cc4ccccc4s3)ccc21 (stereo not given) here?
**A.** The growth was 22.3% (inactive).

**Q.** With COc1ccc(OC)c(/C=C2\Oc3cc(OCCCN4CCCC4)ccc3C2=O)c1 as the compound, how does the growth read?
**A.** Its growth is 87.5% (inactive).

**Q.** With COc1ccc2c(c1)c(/C(O)=C1\COC(=O)C1=O)cn2Cc1ccc(F)cc1 as the compound, how does the growth read?
**A.** Its growth is 85.6% (inactive).

**Q.** With ClCCOCCOc1ccc(C2CCCCC2)cc1 as the compound, how does the growth read?
**A.** The growth was 105% (inactive).

**Q.** How did the growth turn out when FC(F)(F)Oc1cccc(-c2cnc3ccc(-c4ccncc4)nn23)c1 was run?
**A.** Its growth is -19.3% (active).

**Q.** CC1(C)CCC(=NNC(N)=S)CC1 was tested. Which growth did it give?
**A.** The growth was 109% (inactive).

**Q.** For CC(CC(=O)c1ccccc1)c1ccccc1 (stereo not given), which growth is on record?
**A.** Its growth is 102% (inactive).

**Q.** With COc1ccc(/C=C2\CCC/C(=C\c3ccc(OC)c(OC)c3)C2=O)cc1OC as the compound, how does the growth read?
**A.** Its growth is 3.46% (active).

**Q.** With CCCN1CC(c2ccc(OC)c(OC)c2)=C(c2cn(C(=O)OCC)c3ccccc23)C1=O as the compound, how does the growth read?
**A.** The growth was 33.2% (inactive).

**Q.** With C=CCn1c(SCC(=O)Nc2ccc(C(=O)/C=C/c3cc(OC)c(OC)c(OC)c3)cc2)nnc1-c1cc(-c2ccc(S(N)(=O)=O)cc2)nc2ccccc12 as the compound, how does the growth read?
**A.** Its growth is 57.5% (inactive).

**Q.** For Nc1ccc(-c2nc3cc(Oc4ccc(Oc5ccc6[nH]c(-c7ccc(N)cc7)nc6c5)cc4)ccc3[nH]2)cc1, which growth is on record?
**A.** The growth was 103% (inactive).

**Q.** For Cn1c(COC(=O)N2CCCCC2)nc2c(N3CCOCC3)nc(-c3ccccc3)nc21, which growth is on record?
**A.** Its growth is -28% (active).

**Q.** CSc1ccc2c(c1)c(CCN)c(C)n2Cc1ccc(Cl)c(Cl)c1 was tested. Which growth did it give?
**A.** Its growth is -69.9% (active).

**Q.** With CN1CCN(Cc2ccc(NC(=O)c3ccc(C#Cc4c(N)ncc5ccc(F)cc45)cc3)cc2C(F)(F)F)CC1 as the compound, how does the growth read?
**A.** The growth was -10.7% (active).

**Q.** With C=C1C(=O)O[C@H]2[C@H]1CC/C(CNC(=O)c1cc3ccccc3[nH]1)=C\CC[C@@]1(C)O[C@@H]21 as the compound, how does the growth read?
**A.** Its growth is -41.5% (active).

**Q.** How did the growth turn out when CN(C)S(=O)(=O)Oc1ccc(-c2sc3cc(OS(=O)(=O)N(C)C)ccc3c2C(=O)c2ccc(OCCN3CCCCC3)cc2)cc1 was run?
**A.** Its growth is 53.2% (inactive).

**Q.** How did the growth turn out when CC(C)CN1CC(C(=O)Nc2ccc3c(c2)-c2ccccc2C3)CC1=O (stereo not given) was run?
**A.** The growth was 91.7% [50 µM] (inactive).

**Q.** For O=C(O)c1ccc(-n2c(=O)c3ccccc3c3ccccc3c2=O)cc1, which growth is on record?
**A.** The growth was 83.7% (inactive).

**Q.** Which growth does the source give for O=C1/C(=C/c2ccccn2)SC(=S)N1N1CCOCC1 here?
**A.** Its growth is 97.2% (inactive).

**Q.** For Fc1ccc([I+]c2ccc(F)cc2)cc1, which growth is on record?
**A.** The growth was 54.5% (inactive).

**Q.** How did the growth turn out when CCOc1ccc(/C=C/C=N/NC(N)=S)cc1 was run?
**A.** The growth was 42% (inactive).

**Q.** Which growth does the source give for O=C(O)CC1Cc2ccccc2C1C(=O)O (stereo not given) here?
**A.** The growth was 65% (inactive).

**Q.** CCN=Cc1c(O)c(O)c(C(C)C)c2cc(C)c(-c3c(C)cc4c(C(C)C)c(O)c(O)c(C=NCC)c4c3O)c(O)c12 was tested. Which growth did it give?
**A.** Its growth is 27.3% (inactive).

**Q.** With O=C(/C=C/c1cn(-c2ccccc2)nc1-c1ccc(Cl)cc1)c1ccc(F)cc1 as the compound, how does the growth read?
**A.** The growth was 56.6% (inactive).

**Q.** How did the growth turn out when O=C/C=C/c1ccc([N+](=O)[O-])cc1Cl was run?
**A.** Its growth is 82.6% (inactive).

**Q.** Which growth does the source give for O=C(Cc1nc2ccc([N+](=O)[O-])cc2nc1CC(=O)c1cccnc1)c1cccnc1 here?
**A.** The growth was 67.5% (inactive).

**Q.** For N#C/C(=C\NC(=S)N=Nc1c(O)[nH]c2ccccc12)c1nc2ccccc2s1, which growth is on record?
**A.** Its growth is 103% (inactive).
